Experimental findings from PubChem BioAssay (NCATS) are described below.

Records with an inconclusive call do not appear. Unmarked numbers belong to inactive results. Active and inactive are the calls of the source. Calls follow the shape of the dose curve; as a rule, active = well fitted inhibition curve with a large enough effect; inconclusive = small, poorly fitted or top-dose-only effect; inactive = flat fitted curve, though single readings scatter.
Potency is read from the fitted curve at half-maximal effect.

For one assay, the system named is CP256. The assay is described as follows: qHTS profiling for inhibitors of Plasmodium falciparum proliferation (AID 504749). Also: nearly all actives have a fitted effect of over 60% in size.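 As to activity, negative = inhibition: 0% = DMSO vehicle and full inhibition = artemisinin control.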 The conditions noted are these: P. falciparum in erythrocytes, SYBR Green DNA, 72 h; series mostly up to 28.7 µM; activity, negative = inhibition: at the top concentration. In a few lines:
(§1)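 Three-day growth assay of blood-stage parasites in erythrocytes (0.3% parasitemia, 2.5% hematocrit) at 37 C, 5% CO2, quantified by SYBR Green DNA staining after overnight detergent lysis.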
Background: In qHTS, concentration-response curves come from the screen itself.
On to `CN(C)c1ccc(C(=C2C=CC(=[N+](C)C)C=C2)c2ccccc2)cc1`, for which the Potency is 10 µM (active).

Regarding `O=C(OCc1ccccc1)c1ccccc1`, the “activity, negative = inhibition” value was 5.65%.

Consider `Nc1ccc(C(=O)O)c(O)c1`, for which the “activity, negative = inhibition” value was 7.77%.

`O=C(/C=C/c1ccccc1)NCCO`: the “activity, negative = inhibition” value is 7.27%.

With `O=C1CN(/N=C/c2ccc(-c3ccc([N+](=O)[O-])cc3)o2)C(=O)N1`, the “activity, negative = inhibition” value was -29.8%.

For `CCCCCCCCCCCCCCCCCC(=O)O`, the “activity, negative = inhibition” value was 2.69%.

`O=C(O)c1cc(O)c(O)c(O)c1`: the “activity, negative = inhibition” value was -0.511%.

Turning to `CCOC(=O)c1ccccc1O`, the “activity, negative = inhibition” value is 0.708%.

With `COc1cc(/C=C/C(=O)N2CCN(CC(=O)N3CCCC3)CC2)cc(OC)c1OC`, the “activity, negative = inhibition” value is 7.68%.

For the compound `Nc1cc(-c2ccncc2)c[nH]c1=O`, the “activity, negative = inhibition” value was 5.17%.

For `O=C(O)c1ccccc1Nc1cccc(C(F)(F)F)c1`, the “activity, negative = inhibition” value was -1.3%.

Consider `c1ccc2sc(SN3CCOCC3)nc2c1`, for which the “activity, negative = inhibition” value is 3.47%.

As to `Clc1ccccc1-c1nc(-c2ccncc2)no1`, the “activity, negative = inhibition” value was 3.08%.

Regarding `CCOc1ccc2nc(S(N)(=O)=O)sc2c1`, the “activity, negative = inhibition” value was -20.3%.

Turning to `CN1[C@@H]2CC[C@H]1CC(OC(c1ccccc1)c1ccccc1)C2` (some centres not stated), the Potency was 12.6 µM (active).

As to `O=C(O)/C=C/C(O)c1ccc(Cl)cc1` (configuration not stated), the “activity, negative = inhibition” value is 6.83%.

Consider `COC(=O)C1=C(C)NC(C)=C(C(=O)OCC(C)C)C1c1ccccc1[N+](=O)[O-]` (configuration not stated), for which the Potency is 10 µM (active).

As for `Oc1c(Br)cc(Br)c2cccnc12`, the “activity, negative = inhibition” value was -17.2%.

`Cc1ccc(C(=O)c2ccc(CC(=O)O)n2C)cc1`: the “activity, negative = inhibition” value is 11% [at 12.8 µM].

As to `O=C(CCN1CCN(CCO)CC1)N1c2ccccc2Sc2ccc(C(F)(F)F)cc21`, the Potency is 11.2 µM (active).

Consider `Cc1cc(O)c2ccccc2c1O`, for which the “activity, negative = inhibition” value was -1.9%.

As for `COc1ccc(-c2cc(=S)ss2)cc1`, the “activity, negative = inhibition” value is 8.01%.

As for `CCCSc1ccc2nc(NC(=O)OC)[nH]c2c1`, the “activity, negative = inhibition” value is -19.9% [at 12.8 µM].

On to `O=C(O)[C@H](CC(=O)N1C[C@H]2CCCC[C@H]2C1)Cc1ccccc1`, for which the “activity, negative = inhibition” value is 9.6%.

`C=C(Nc1ccc(OCC)cc1)Nc1ccc(OCC)cc1`: the Potency entry is “inactive”.

Regarding `CC(N)C(=O)OC(C)(C)Cc1ccc(Cl)cc1` (configuration not stated), the “activity, negative = inhibition” value is -29.1%.

A further assay deals with CP260. Described as above. The conditions noted are these: P. falciparum in erythrocytes, SYBR Green DNA, 72 h; series mostly up to 28.7 µM; activity, negative = inhibition: at the top concentration. In a few lines: as §1
Take `CN(C)c1ccc(C(=C2C=CC(=[N+](C)C)C=C2)c2ccccc2)cc1`: the Potency was 7.08 µM (active).

For the compound `O=C(OCc1ccccc1)c1ccccc1`, the Potency was 3.16 µM (active).

`Nc1ccc(C(=O)O)c(O)c1`: the “activity, negative = inhibition” value was 0.692%.

As to `O=C(/C=C/c1ccccc1)NCCO`, the “activity, negative = inhibition” value was 4.64%.

On to `O=C1CN(/N=C/c2ccc(-c3ccc([N+](=O)[O-])cc3)o2)C(=O)N1`, for which the “activity, negative = inhibition” value is -24.7%.

As for `CCCCCCCCCCCCCCCCCC(=O)O`, the “activity, negative = inhibition” value was 6.16%.

For `C[S+](CC[C@H](N)C(=O)O)C[C@H]1O[C@@H](n2cnc3c(N)ncnc32)[C@H](O)[C@@H]1O` (some centres not stated), the “activity, negative = inhibition” value was 10.5%.

In the case of `CCOC(=O)c1ccccc1O`, the “activity, negative = inhibition” value is 5.78%.

As for `COc1cc(/C=C/C(=O)N2CCN(CC(=O)N3CCCC3)CC2)cc(OC)c1OC`, the “activity, negative = inhibition” value was -10.6%.

On to `Nc1cc(-c2ccncc2)c[nH]c1=O`, for which the “activity, negative = inhibition” value was -18.2%.

In the case of `O=C(O)c1ccccc1Nc1cccc(C(F)(F)F)c1`, the “activity, negative = inhibition” value was -7.72%.

In the case of `Cc1nc2ccccc2n1Cc1ccc(Cl)cc1`, the “activity, negative = inhibition” value is -27.5%.

For the compound `Clc1ccccc1-c1nc(-c2ccncc2)no1`, the “activity, negative = inhibition” value was 2.23%.

In the case of `CCOc1ccc2nc(S(N)(=O)=O)sc2c1`, the “activity, negative = inhibition” value is 1.55%.

Consider `CN1[C@@H]2CC[C@H]1CC(OC(c1ccccc1)c1ccccc1)C2` (some centres not stated), for which the “activity, negative = inhibition” value is -24%.

Consider `O=C(O)/C=C/C(O)c1ccc(Cl)cc1` (configuration not stated), for which the “activity, negative = inhibition” value was 11.2%.

For the compound `Oc1c(Br)cc(Br)c2cccnc12`, the “activity, negative = inhibition” value was 1.98%.

Take `Cc1ccc(C(=O)c2ccc(CC(=O)O)n2C)cc1`: the “activity, negative = inhibition” value was 3.03% [at 12.8 µM].

For `O=C(CCN1CCN(CCO)CC1)N1c2ccccc2Sc2ccc(C(F)(F)F)cc21`, the Potency was 11.2 µM (active).

For the compound `Cc1cc(O)c2ccccc2c1O`, the “activity, negative = inhibition” value was -20.3%.

Take `COc1ccc(-c2cc(=S)ss2)cc1`: the “activity, negative = inhibition” value was -2.12%.

For the compound `CN1[C@@H]2CC[C@H]1CC(OC(=O)C(CO)c1ccccc1)C2` (some centres not stated), the “activity, negative = inhibition” value was -3.24%.

As for `CCCSc1ccc2nc(NC(=O)OC)[nH]c2c1`, the “activity, negative = inhibition” value was -21.1% [at 12.8 µM].

Take `O=C(O)[C@H](CC(=O)N1C[C@H]2CCCC[C@H]2C1)Cc1ccccc1`: the “activity, negative = inhibition” value is 3.65%.

Regarding `C=C(Nc1ccc(OCC)cc1)Nc1ccc(OCC)cc1`, the Potency result was “inactive”.

On to `CC(=O)[C@]1(O)Cc2c(O)c3c(c(O)c2[C@@H](O[C@H]2C[C@H](N)[C@H](O)[C@H](C)O2)C1)C(=O)c1c(O)cccc1C3=O`, for which the Potency was 3.55 µM (active).
